Measured values as given in PubChem BioAssay AID720690 (Broad Institute, 2013).
Measured potencies and affinities stand elsewhere. Values without a mark were called inactive.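 Rule for the calls: active = every repeat run showing a signal drop whose fitted half-maximal concentration is at most twice the top tested concentration; inconclusive = repeat runs disagree, or flat partial drop, or poor fit; inactive = the rest.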

Experiment: general mammalian cell viability loss – activator set, cherry-pick, cytotoxicity control for miR-122 modulator project, dose response (AID 720690);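 note: 0% = neutral control wells and -100% = MG132 cytotoxic control wells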
Conditions: HEK293T viability, CellTiter-Glo luminescence, 48 h; series mostly up to 26 µM; activity change, negative = cytotoxicity: at the top concentration

SMILES | activity change, negative = cytotoxicity
CN1C(=O)c2cc(NC(=O)c3cccc(F)c3)ccc2OC[C@@H]2O[C@@H](CC(=O)NC3CCC3)CC[C@@H]21 | -15.9%
COC(=O)C[C@@H]1CC[C@H]2[C@@H](COc3ccc(NC(=O)c4ccc(F)c(F)c4)cc3C(=O)N2C)O1 | -15.5%
CNC(=O)C[C@H]1CC[C@@H]2[C@H](COc3ccc(NC(=O)Nc4ccccc4OC)cc3C(=O)N2C)O1 | -0.263%
CCNC(=O)Nc1ccc2c(c1)C(=O)N(C)[C@H]1CC[C@H](CC(=O)NCCN3CCCC3)O[C@@H]1CO2 | -0.303%
CNC(=O)C[C@H]1CC[C@H]2[C@@H](COc3ccc(NC(=O)C(C)C)cc3C(=O)N2C)O1 | -14.9%
COCC(=O)Nc1ccc2c(c1)C(=O)N(C)[C@@H]1CC[C@H](CC(=O)NCCCN(C)C)O[C@H]1CO2 | -12.7%
CO[C@H]1CN(C)C(=O)c2cc(NC(=O)c3cccc(Oc4ccccc4)c3)ccc2OC[C@@H](C)NC[C@H]1C | -5.78%
COCC(=O)N1[C@H](CO)[C@H]2c3ccccc3N(C(=O)c3ccccc3F)C[C@H]21 | -7.76% [at 23.5 µM]
CCNC(=O)Nc1ccc2c(c1)C(=O)N(C)[C@H]1CC[C@@H](CC(=O)NCCOC)O[C@@H]1CO2 | -0.32%
COc1ccc(S(=O)(=O)Nc2cccc3c2O[C@H](CN(C)CC2CCCCC2)[C@@H](C)CN([C@H](C)CO)C3=O)cc1 | 3.99%
CCCNC(=O)Nc1ccc2c(c1)C(=O)N(C)[C@H]1CC[C@@H](CC(=O)NCC3CCCCC3)O[C@@H]1CO2 | 4.38%
COC(=O)C[C@@H]1CC[C@@H]2[C@@H](COc3ccc(NC(=O)c4cc(F)cc(F)c4)cc3C(=O)N2C)O1 | -13.6%
N#Cc1cccc(NC(=O)Nc2cccs2)c1 | -33.5%
C/C=C/c1ccc([C@@H]2[C@@H](CO)N(S(C)(=O)=O)[C@H]2CN(C)C(=O)CC)cc1 | -8.55%
CN1C(=O)c2cc(NC(=O)c3cccs3)ccc2OC[C@@H]2O[C@@H](CC(=O)NCCN3CCCCC3)CC[C@H]21 | 1.91%
COC(=O)C[C@H]1CC[C@H]2[C@H](COc3ccc(NS(=O)(=O)c4ccc(F)cc4)cc3C(=O)N2C)O1 | -2.24%
COCC(=O)Nc1ccc2c(c1)C(=O)N(C)[C@@H]1CC[C@H](CC(=O)Nc3cn(C)nc3C)O[C@H]1CO2 | -4.99%
CN1C(=O)c2cc(NC(=O)Nc3ccccc3F)ccc2OC[C@@H]2O[C@H](CC(=O)O)CC[C@@H]21 | -1.17% [at 23.5 µM]

SMILES | activity change, negative = cytotoxicity
O=C(Nc1ccc(Cl)c(C(F)(F)F)c1)c1ccco1 | -1.21%
Cc1cc(C(C)(C)C)cc(S(=O)(=O)NCCc2ccncc2)c1C | 3.39%
CCNC(=O)Nc1ccc2c(c1)C(=O)N(C)[C@H]1CC[C@H](CC(=O)NCc3ccccc3F)O[C@H]1CO2 | -5.41%
CNC(=O)C[C@H]1CC[C@H]2[C@@H](COc3ccc(NC(=O)c4cccc(OC)c4)cc3C(=O)N2C)O1 | -3.39%
COc1cccc(C(=O)Nc2ccc3c(c2)C(=O)N(C)[C@H]2CC[C@H](CC(=O)NCc4ccc(F)cc4)O[C@H]2CO3)c1 | -30.3%
O=c1c2c3c(sc2nc2n1CCC2)CCCC3 | 3.96%
CN1C(=O)c2cc(NS(=O)(=O)c3cccc(F)c3)ccc2OC[C@H]2O[C@@H](CC(=O)NCCN3CCCCC3)CC[C@H]21 | -0.413% [at 23.5 µM]
CCCc1ccc(S(=O)(=O)NCCc2ccncc2)cc1 | -8.93%
O=C(Nc1ccccc1)N1C[C@@H]2[C@H](c3ccccc31)[C@H](CO)N2C(=O)c1ccncc1 | -15.6% [at 23.5 µM]
c1ccc(-n2nnnc2NCCc2c[nH]c3ccccc23)cc1 | -12.3%
CN(C)C(=O)c1ccc(NC(=O)c2cc(-n3cnnc3)ccc2Cl)cc1 | 0.004%
CC(=O)N(C[C@H]1N[C@H](CO)[C@@H]1c1ccc(-c2ccccc2)cc1)C(C)C | -0.118%
O=C(c1cccnc1)N1C[C@H]2[C@@H](c3ccccc31)[C@H](CO)N2C(=O)Nc1ccccc1Cl | -14.2% [at 23.5 µM]
CCOC(=O)CSc1nnnn1-c1cccc2ccccc12 | 1.77%
Cc1ccccc1NC(=O)Nc1ccc2c(c1)C(=O)N(C)[C@@H]1CC[C@H](CC(=O)NCC3CC3)O[C@@H]1CO2 | 9.82%
CN1C(=O)c2cc(NC(=O)c3cccc(F)c3)ccc2OC[C@H]2O[C@@H](CC(=O)O)CC[C@H]21 | 8.84%
COC(=O)c1nn(-c2ccccc2)c(Sc2ccc(Cl)cc2)c1/C=N/O | 37%
C/C=C/c1ccc([C@@H]2[C@@H](CNC(=O)CC)N(Cc3ccccn3)[C@H]2CO)cc1 | -6.56%
